# BoNT-A LC inh2: inhibitors of Botulinum neurotoxin A light chain protease | multiplex microsphere protease substrate cleavage, flow cytometry | inhibition, % at 10 µM | 0.17% of 360,000 active | AID 588499; note: plate controls were buffer without enzyme for full effect and enzyme alone for no effect
# TcdB GH inh: inhibitors of Clostridioides difficile toxin B glycohydrolase; P18177; TcdB glycohydrolase enzymatic assay, plate reader; inhibition, % at 9.99 µM; 0.24% of 350,000 active; in the data active = inhibition above about 10%
# Anthrax LF prot: inhibitors of Bacillus anthracis lethal factor protease; P15917; multiplex microsphere protease cleavage assay, LF; inhibition, % at 10 µM; 0.12% of 360,000 active; AID 588501; note: plate controls were buffer without enzyme for full effect and enzyme alone for no effect
# Autofluor counter: compound fluorescence in toxin protease inhibitor counterscreen. compound autofluorescence counterscreen, microsphere flow cytometry; active compounds read high. 3.1% of 360,000 active. fluorescence intensity (test concentration not listed); in the data active = fluorescence intensity above about 16000; inconclusive = no clear call, values can overlap the other calls
# BoNT-F LC inh: inhibitors of Botulinum neurotoxin F light chain protease; Multiplex microsphere protease cleavage assay, flow cytometry; inhibition, % at 10 µM; 0.22% of 360,000 active; AID 588497; in the data active = inhibition above about 35%, passing the limit was not always enough; inconclusive = no clear call, values can overlap the other calls; note: plate controls were buffer without enzyme for full effect and enzyme alone for no effect
# An asterisk follows results filed as active; ? = inconclusive; . = not tested or not shown. Only a selection was taken, and hits are over-represented in it overall. Cut-off read from the data, not from the text of the source, unless noted: active = inhibition above about 30%; inconclusive = no clear call, values can overlap the other calls; inactive = below that.
SMILES,BoNT-A LC inh2,TcdB GH inh,Anthrax LF prot,Autofluor counter,BoNT-F LC inh
Cc1noc(C)c1NC(=O)N(C)C[C@@H]1Oc2ccc(NC(=O)CCC(F)(F)F)cc2C(=O)N([C@H](C)CO)C[C@@H]1C,.,-1,.,.,.
CC(C)(C)C(=O)C1=C(O)C(=O)N(c2ccccc2)C1c1ccccc1 (stereo unspecified),-3,22*,0,3821,-17
Cc1ccc(Nc2ncccc2C(=O)NCc2cccs2)c(C)c1,?,.,-4,21631*,-10
Cc1ccc(C(=O)Nc2ccccc2OC(F)F)cc1,?,.,-7,23774*,-2
CCOC(=O)c1c(NC(=O)c2ccccc2Br)sc2c1CCc1ccccc1-2,?,.,-2,22027*,4
O=C(C[C@@H]1CC[C@@H]2[C@H](COC[C@H](O)CN2C(=O)Nc2cc(Cl)cc(Cl)c2)O1)NCC1CCCCC1,.,0,.,.,.
Cc1cc(C(=O)CSc2nnc(-c3ccccc3)n2C)c(C)n1C,0,.,-13,22200*,-3
O=C(C[C@H]1C=C[C@@H](NC(=O)c2cccc(F)c2)[C@@H](CO)O1)NCCN1CCCC1,.,0,.,.,.
O=c1[nH]c(CN2CCN(C/C=C/c3ccccc3)CC2)nc2ccccc12,?,0,1,21675*,-2
CCN(C[C@@H]1[C@H](c2ccccc2)[C@H](CO)N1C(C)=O)C(=O)c1ccccn1,.,1,.,.,.
CCN(CC(=O)Nc1ccc2c(c1)OCCO2)CC(=O)Nc1ccc2c(c1)OCO2,0,2,-1,4394,6
COc1ccc2c3c(n(C)c2c1)[C@H](CO)N(Cc1nccs1)CC31CN(C(=O)CN(C)C)C1,.,0,.,.,.
O=C(Nc1ncc2c(n1)-c1ccccc1CC2)c1ccc(Cl)cc1,2,.,2,22185*,3
CN1CCN(C(=O)C[C@@H]2CC[C@H]3[C@@H](COC[C@@H](O)CN3C(=O)C3CCCC3)O2)CC1,.,0,.,.,.
Cc1nn(-c2ccccc2)c(C)c1C(=O)OCC(=O)NC12CC3CC(CC(C3)C1)C2,2,1,-1,22484*,2
CCc1ccc(C(=O)OCC(=O)N(CCOC)c2c(N)n(Cc3ccccc3)c(=O)[nH]c2=O)cc1,11,3,12,5761,47*
N#Cc1c(N)[nH]c(=S)c(C#N)c1-c1ccccc1,1,.,0,20825*,3
COc1cccc(N2CC(C(=O)OC(C)C(=O)c3ccccc3)CC2=O)c1 (stereo unspecified),?,.,-1,22234*,-1
COc1ccc(-c2ccc3c(c2)O[C@H](CN(C)C)[C@@H](C)CN([C@H](C)CO)S3(=O)=O)cc1,.,1,.,.,.
NC1=NC2(CCCCC2)N(c2ccc(F)cc2)C(N)=N1,0,.,-2,3563,11
CC(C)NC(=O)N[C@@H]1C=C[C@H](CC(=O)NC2Cc3ccccc3C2)O[C@H]1CO,.,-3,.,.,.
Cc1ccc(C(C)NC(=O)c2c(C)noc2C)cc1C (stereo unspecified),-4,.,-2,24941*,-2
CCOc1ccc(CNC(=O)C2CCN(c3nnc(C)c4c(C)n(-c5ccc(C)cc5)nc34)CC2)cc1,-5,1,5,17592*,10
O=C(NNc1ccccn1)C(=O)NNS(=O)(=O)c1ccc(Cl)cc1,-1,.,0,23954*,0
Cc1ccnc(-n2c(C)nc3ccccc3c2=O)c1,0,.,-6,9907,0
SMILES,BoNT-A LC inh2,TcdB GH inh,Anthrax LF prot,Autofluor counter,BoNT-F LC inh
COc1ccc(NC(=O)N[C@H]2C=C[C@@H](CC(=O)NC3CCCCC3)O[C@H]2CO)cc1,.,-1,.,.,.
Cc1cc([N+](=O)[O-])c2[nH]c(C(=O)N/N=C/c3ccccc3C(=O)O)c(-c3ccccc3)c2c1,1,.,2,19535*,-1
Cc1ccc(S(=O)(=O)N(C)C[C@H]2Oc3ccc(NC(=O)c4ccncc4)cc3C(=O)N([C@@H](C)CO)C[C@H]2C)cc1,.,0,.,.,.
O=C(Nc1cccc(OC(F)(F)F)c1)c1ccc(Br)o1,-2,.,-3,16998*,-2
CCOc1ccc(C(=S)N2CCCC2)cc1OC,0,0,0,1970,0
CCOCCCn1c(=S)[nH]c2cc(C(=O)N3CCOCC3)ccc2c1=O,-2,.,1,17022*,-5
CCOC(=O)C1C(=O)C=C(/C=C/c2ccccc2)CC1c1ccc(Cl)cc1 (stereo unspecified),?,.,-4,16539*,-4
COCCNC(=O)c1ccc(CS(=O)(=O)c2ccc(C)cc2)o1,-1,.,-3,22139*,-2
O=C(c1ccccn1)N1CC2(C1)[C@H](c1ccccc1)[C@@H](CO)N2C(=O)C1CCCC1,.,1,.,.,.
